# Inconclusive results are not listed. Where a call stands in place of a potency, no number is given. Active and inactive are the calls of the source. The call rests on the fitted dose curve; in most records, active means well fitted curve in the direction sought with a large enough effect; inconclusive means small, poorly fitted or top-dose-only effect, or another doubt; inactive means no such curve, though single readings can be large; an effect the other way counts as inactive or inconclusive.
# Key:
# [1] = target: Nuclear receptor subfamily 1 group I member 3 (Homo sapiens) (UniProt Q14994); test: Primary qHTS for antagonist of constitutive androstane receptor (CAR) against the NCATS DSHEA and TCM libraries (AID 1794836); conditions: CAR reporter cell assay, antagonist mode, luciferase; series mostly up to 40 µM;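 further: HepG2 cells stably expressing hCAR with CYP2B6 luciferase reporter stimulated by CITCO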
# Nuclear receptor subfamily 1 group I member 3 (Homo sapiens), sequence (Q14994 whole entry, looked up): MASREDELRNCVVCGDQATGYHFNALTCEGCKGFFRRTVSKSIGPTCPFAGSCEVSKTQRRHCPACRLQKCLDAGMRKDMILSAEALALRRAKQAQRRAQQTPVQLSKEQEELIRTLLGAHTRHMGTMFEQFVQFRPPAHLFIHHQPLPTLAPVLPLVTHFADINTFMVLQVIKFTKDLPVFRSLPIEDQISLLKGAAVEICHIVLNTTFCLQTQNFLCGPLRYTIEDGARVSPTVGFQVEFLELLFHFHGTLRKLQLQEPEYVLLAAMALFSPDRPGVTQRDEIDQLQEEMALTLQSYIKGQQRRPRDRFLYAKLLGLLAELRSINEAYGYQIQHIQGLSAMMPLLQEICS
# In short: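 HepG2-CYP2B6-hCAR cells, attached 5 h, given compounds plus CITCO agonist […], incubated 24 h at 37 C. Luciferase luminescence read, multiplexed with CellTiter-Fluor viability (Ex/Em 405/540 nm).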
# [2] = target: Metallo-beta-lactamase type 2 (Klebsiella pneumoniae) (UniProt C7C422); test: qHTS to identify inhibitors of the New Delhi Metallo-beta-lactamase (NDM): assay validation screen against the NCATS LOPAC Collection (AID 1794843); conditions: NDM-1 enzyme, nitrocefin hydrolysis, absorbance 485 nm; series mostly up to 38.4 µM;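 further: nitrocefin turnover by NDM-1 measured as 485 nm absorbance at plateau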
# Metallo-beta-lactamase type 2 (Klebsiella pneumoniae), sequence (C7C422 whole entry, looked up): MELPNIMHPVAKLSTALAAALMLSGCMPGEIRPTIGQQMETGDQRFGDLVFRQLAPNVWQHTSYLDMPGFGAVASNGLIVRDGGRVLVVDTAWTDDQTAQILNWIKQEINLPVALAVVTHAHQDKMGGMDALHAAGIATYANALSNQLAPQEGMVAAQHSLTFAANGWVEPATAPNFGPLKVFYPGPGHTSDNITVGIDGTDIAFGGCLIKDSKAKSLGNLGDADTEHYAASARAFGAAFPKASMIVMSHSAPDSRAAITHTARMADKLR
# In short: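 NDM-1 at 2 nM final in 50 mM HEPES pH 7.0 with 1 uM ZnSO4 and 0.01% Tween20 was preincubated with library compounds in DMSO. Nitrocefin (50 uM stock) was then added, and absorbance at 485 nm was read at the kinetic plateau.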
# [3] = target: Glutathione peroxidase 1 (Homo sapiens) (UniProt P07203); test: Primary qHTS Assay for Inhibitors of Recombinant Selenoprotein Glutathione Peroxidase 1 (GPX1) (AID 1845191); conditions: recombinant GPX1, GR-coupled NADPH fluorescence, 15 min; series mostly up to 48.8 µM; further: nearly all actives have a fitted effect of over 65% in size
# Glutathione peroxidase 1 (Homo sapiens), sequence (P07203 whole entry, looked up): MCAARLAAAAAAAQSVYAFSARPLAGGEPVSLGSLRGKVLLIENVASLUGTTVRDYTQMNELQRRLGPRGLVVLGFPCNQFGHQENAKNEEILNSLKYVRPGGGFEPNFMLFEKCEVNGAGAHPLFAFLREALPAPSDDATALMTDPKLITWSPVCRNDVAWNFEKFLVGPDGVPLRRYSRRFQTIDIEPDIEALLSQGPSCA
# In short: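 GR-coupled readout: NADPH consumption tracked by fluorescence, ex 340/em 450 nm, at t=0 and after 15 min at RT. Final mix 10 nM GPX1, 1 mM GSH, 0.5 mM CHP, 0.5 mM NADPH, 100 nM GR, 0.01% BSA, following 30 min enzyme–compound preincubation.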
# [4] = target: Phospholipid hydroperoxide glutathione peroxidase GPX4 (Homo sapiens) (UniProt P36969); test: Primary qHTS Assay for Inhibitors of Recombinant Selenoprotein Glutathione Peroxidase 4 (GPX4) (AID 1845192); conditions: recombinant GPX4, GR-coupled NADPH fluorescence, 15 min; series mostly up to 50 µM; further: nearly all actives have a fitted effect of over 65% in size
# Phospholipid hydroperoxide glutathione peroxidase GPX4 (Homo sapiens), sequence (P36969 whole entry, looked up): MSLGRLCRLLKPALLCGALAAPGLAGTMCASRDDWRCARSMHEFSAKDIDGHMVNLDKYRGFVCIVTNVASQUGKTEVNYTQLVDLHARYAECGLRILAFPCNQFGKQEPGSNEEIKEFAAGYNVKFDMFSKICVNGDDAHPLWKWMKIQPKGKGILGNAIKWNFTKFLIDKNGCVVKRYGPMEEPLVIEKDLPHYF
# In short: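 Steps: GPX4 plus compound, 30 min RT; add GR/GSH/NADPH master mix; start with cumene hydroperoxide; read 340/450 nm fluorescence at 0 and 15 min. Finals were 200 nM GPX4, 1 mM GSH, 0.5 mM CHP, 0.5 mM NADPH, 100 nM GR.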
# [5] = Quantitative High-Throughput drug screen in 47 multiple myeloma cell lines against the NCATS MIPE library collection: FR4_PLB cell viability assay (AID 1918924; further: nearly all actives have a fitted effect of over 35% in size); conditions: FR4_PLB myeloma cells viability, CellTiter-Glo ATP, 48 h; series mostly up to 45.8 µM
# In short: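 Steps: seed 500 cells per well; pin-transfer MIPE 4.0 library; incubate 48 h at 37C, 5% CO2, humidified; add CellTiter-Glo, 5 min room temperature; read luminescence.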
# [6] = NCATS anti-infectives library activity on HEK293 viability as a counter-qHTS vs the C. elegans viability qHTS (AID 1745854); conditions: HEK293 viability counter-screen; series mostly up to 41.8 µM;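 further: HEK293 cells exposed to compounds for 24 hr before the viability read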
# In short: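 Compound titrations (final up to 41.7 uM) were incubated with HEK293 cells for 24 hr at 37C under 5% CO2. Viable cells were quantified with CellTiter-Glo after 10 min at ambient temperature.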
# [7] = target: Luciferin 4-monooxygenase (Photinus pyralis) (UniProt P08659); test: Primary firefly luciferase (FLuc) qHTS assay for identification of artifact compounds. (AID 1845220); conditions: purified firefly luciferase, luminescence, 5 min; series mostly up to 54.1 µM; further: nearly all actives have a fitted effect of over 60% in size
# In short: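 Titrated compounds were incubated 15 min at RT, protected from light, with luciferin and ATP at 10 uM; reaction started with 10 nM FLuc, luminescence imaged at 5 min, and concentration-response fitted by Hill equation.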
# [8] = system: Nanoluciferase (engineered Oplophorus gracilirostris luciferase); test: Primary Nanoluciferase (NLuc) qHTS assay for identification of artifact compounds. (AID 1845222); conditions: NLuc-conditioned medium, Nano-Glo luminescence, 5 min; series mostly up to 54.1 µM;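 further: NLuc secreted into diluted conditioned medium of S16 cells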
# In short: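 qHTS format, against NLuc in S16 cell-conditioned medium. Nano-Glo substrate 1:100 was added after 15 min at room temperature. Luminescence was taken after a further 5 min.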
# [9] = Primary redox qHTS assay for identification of artifact compounds. (AID 1845223); conditions: Amplex Red/HRP redox cycling with DTT, fluorescence; series mostly up to 53.8 µM
# From the text: PI: Alexander Tropsha Ph.D.
# UNC Eshelman School of Pharmacy
# University of North Carolina, Chapel Hill, North Carolina
# Hits from high-throughput screening (HTS) of chemical libraries are often false positives due to their interference with the assay detection technology. In response to this problem, we generated the largest publicly available library of chemical liabilities and developed a free webtool to predict HTS artifacts, both of which are described herein. More specifically, we generated, curated, and integrated HTS datasets for thiol reactivity, redox activity, and luciferase (firefly and nano) activity. Using these curated datasets, we developed and validated several Quantitative Structure-Interference Relationship (QSIR) models to predict nuisance behavior. […] These models were employed for virtual profiling of the National Center for Advancing Translational Science's (NCATS) in-house library, and 256 compounds for each assay were selected for the experimental validation of nuisance behavior. The BA for these external predictions ranged from 58 to 78% for compounds within the applicability domains of the models. […] The models developed in this study, along with aggregation models previously developed by our group (SCAM Detective) were implemented in "Liability Predictor," an online tool which may be used as part of chemical library design or for triaging HTS hits. Both the models and the curated datasets are publicly available at https://liability.mml.unc.edu/.
# SEQUENCE No. (e.g., 1, 2, 3, etc.); […] (e.g., Cells, Incubation, Reagent, etc.); VALUE; DESCRIPTION.
# 1; Reagent; 3 uL; Amplex Red and HRP mixture.
# 2; Compounds and control; 16 nL; Kalypsis pin tool (Wako USA) equipped with a 1536-well pin head. […]
# 6; Detection; Fluorescence, ViewLux microplate reader, 525 nm excitation, 598 nm emission.
# NOTES (numbers refer to Sequence numbers above)
# 1. […]
# 6. Samples were read for fluorescence (Ex/Em = 525(20)/598(25) nm) on a ViewLux CCD imager (PerkinElmer). […]
structure (smiles),measurement,setting,value
CCCCCCCCCCCCCCCC(=O)O,outcome,[1],inactive
CC(C)c1cccc(C(C)C)c1O,outcome,[2],inactive
same,Potency,[3],inactive
same,Potency,[4],inactive
same,Potency,[5],inactive
COc1cccc2c1C(=O)c1c(O)c3c(c(O)c1C2=O)C[C@@](O)(C(=O)CO)CC3OC1CC(N2CCOC(OC)C2)C(O)C(C)O1 (stereo not given in full),Potency,[3],inactive
O=c1[nH]oc2c1CCNC2,outcome,[2],inactive
same,Potency,[3],inactive
same,Potency,[4],inactive
C=C(C)[C@H]1CN[C@H](C(=O)O)[C@H]1CC(=O)O,Potency,[3],inactive
same,Potency,[4],inactive
CC(C)=CCC[C@@](C)(O)[C@H]1CC=C(C)CC1,outcome,[1],inactive
CN1C(=O)CCS(=O)(=O)C1c1ccc(Cl)cc1 (stereo not given),outcome,[2],inactive
same,Potency,[3],inactive
same,Potency,[4],inactive
CC(C)[C@H]1C(=O)N2CCC[C@H]2[C@]2(O)O[C@](NC(=O)[C@@H]3C[C@@H]4c5cccc6[nH]cc(c56)C[C@H]4N(C)C3)(C(C)C)C(=O)N12,Potency,[3],inactive
COC1CC(=C(c2cccs2)c2cccs2)C[N+](C)(C)C1 (stereo not given),Potency,[3],inactive
same,Potency,[4],inactive
O=C1c2ccccc2C(=O)c2ccccc21,outcome,[6],inactive
same,Potency,[3],inactive
same,Potency,[4],inactive
O=C(CCCN1CCC2(CC1)C(=O)NCN2c1ccccc1)c1ccc(F)cc1,outcome,[2],inactive
same,Potency,[3],inactive
same,Potency,[4],inactive
CCc1cc2c(s1)-n1c(C)nnc1CN=C2c1ccccc1Cl,Potency,[3],inactive
same,Potency,[4],inactive
C[C@]12CC[C@H]3[C@@H](CCC4=CC(=O)CC[C@@H]43)[C@@H]1CC[C@@H]2OC(=O)CCc1ccco1,Potency,[3],inactive
same,Potency,[4],inactive
CC(C)N(CCC(C(N)=O)(c1ccccc1)c1ccccn1)C(C)C (stereo not given),outcome,[2],inactive
same,Potency,[3],inactive
same,Potency,[4],inactive
same,outcome,[7],inactive
same,outcome,[8],inactive
same,outcome,[9],inactive
CC(C)NC(C)C,Potency,[3],inactive
same,Potency,[4],inactive
CN1C[C@H](C(=O)N[C@]2(C)O[C@@]3(O)[C@@H]4CCCN4C(=O)[C@H](Cc4ccccc4)N3C2=O)C=C2c3cccc4[nH]cc(c34)C[C@H]21,Potency,[3],inactive
Cc1ccc(C(C)C)c(O)c1,outcome,[1],inactive
CC(C)(C)NCC(O)c1cc(Cl)c(N)c(C(F)(F)F)c1 (stereo not given),Potency,[3],inactive
same,Potency,[4],inactive

# Reference: PubChem BioAssay (NCATS)
